# A selection: hits, their analogues and other compounds. The true share with any hit is near 2.8%.
# KDM5B inhibitor = KDM5B demethylase inhibition; KDM5B demethylase, FDH-coupled NADH fluorescence (FDH is formaldehyde dehydrogenase); AID 1347165; Q9UGL1; 220,000 tested, 2.6% active; Potency, µM (highest dose often 57.7 µM), most hits filed as inhibitors; active = well fitted inhibition curve with a large enough effect; inconclusive = small, poorly fitted or top-dose-only effect; inactive = no such curve, though single readings can be large or run the other way; note: potency is the fitted concentration of half-maximal effect; 0% is about no effect; nearly all actives have a fitted effect of over 70% in size
#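 Compound dilutions met 200 nM (final) KDM5BΔAP for 10 min at room temperature before substrate addition. The substrate mix held 12.5 µM H3K4me3 with cofactors 25 µM α-ketoglutarate and 50 µM Fe²⁺. NADH signal gain over 30 min defined activity.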
# IP6K1 inhibitor = inhibitors of human IP6K1. 140,000 tested, 0.81% active. activity change, % (series mostly up to about 58 µM). Q92551. AID 1645851. IP6K1 kinase, ADP-Glo luminescence, 2 h; active compounds read low; in the data active = activity change below about -25%; note: % is set by controls: 0 for no effect and ±100 for the full control effect
# Target sequence (Q92551 whole entry, looked up): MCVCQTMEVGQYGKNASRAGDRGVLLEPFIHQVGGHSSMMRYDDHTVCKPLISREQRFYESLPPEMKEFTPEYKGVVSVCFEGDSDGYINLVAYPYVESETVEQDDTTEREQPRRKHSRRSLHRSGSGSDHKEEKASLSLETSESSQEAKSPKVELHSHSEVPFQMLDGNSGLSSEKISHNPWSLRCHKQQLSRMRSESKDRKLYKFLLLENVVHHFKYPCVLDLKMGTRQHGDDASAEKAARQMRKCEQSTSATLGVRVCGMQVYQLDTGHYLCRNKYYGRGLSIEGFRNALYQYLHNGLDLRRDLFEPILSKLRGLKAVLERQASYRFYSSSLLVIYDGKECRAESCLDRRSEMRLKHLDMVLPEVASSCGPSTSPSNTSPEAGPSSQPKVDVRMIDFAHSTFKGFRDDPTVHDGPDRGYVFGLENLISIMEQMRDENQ
#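 ADP-Glo luminescence measures ADP made by human IP6K1 during a 2 h RT reaction with ATP/IP6 (mix at 1.3 mM/130 uM); top library doses 57.5 and 19.1 uM final.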
# Numbers without * were called inactive; i = inactive; ? = inconclusive; . = no result shown; ! = not active in a repeat.
SMILES,KDM5B inhibitor,IP6K1 inhibitor
CC(=O)N1CCCN(c2cc(Cl)nc3ccnn23)CC1,i,30
COc1cccc(CC(=O)N2CCC(c3n[nH]c(=O)n3-c3ccc(C)cc3)CC2)c1,i,2
O=C(NCC(=O)N1CCC(Cc2ccccc2)CC1)c1ccc(-c2cccc(C(F)(F)F)c2)cc1,.,6
CCCNC(=O)CCc1cc2cc(OC)ccc2[nH]c1=O,32µM*,5
CCc1cccc(NC(=O)C2CCN(S(=O)(=O)c3cccc(-c4noc(C)n4)c3)CC2)c1,i,46
O=C(C1CCN(C(=O)N2CC3CC(C2)[C@H]2CCCC(=O)N2C3)CC1)N1CCN(c2ccccn2)CC1 (some centres undefined),25µM*,12
Cc1c(C(=O)C(=O)NCc2ccccc2Cl)c2ccccc2n1C,i,.
CCCOc1cccc(C(=O)N2CCN(C(=O)C3CCCO3)CC2)c1 (centres undefined),i,.
COC(=O)N(C)Cc1cccc(N2CCN([S+](=O)([O-])c3c(Cl)cccc3Cl)CC2)c1F,.,3
O=C(Nc1nc2ccc(F)cc2s1)c1nc(S(=O)(=O)Cc2ccccc2F)ncc1Cl,?,-40*
Cc1cccc(-c2nc(CCN(C)S(=O)(=O)c3cccc4nsnc34)no2)c1,i,.
COc1ccc(-c2nc3c(c(=O)[nH]2)CCN(C(=O)Nc2cc(F)cc(F)c2)C3)cc1,18µM*,0
Cc1cccc(CN2CCCC3(CCN(c4cc(C)c5ccccc5n4)C3)C2=O)c1 (centres undefined),28µM*,15
O=C(CCNc1c(-c2ccccc2)nc2cnccn12)NC1CCCC1,28µM*,12
COCCCNC(=O)c1nc2nc(-c3ccccc3)c(Cl)cc2n1C,i,21
COCCN1CCCCCC(O)c2cc(C(=O)N(C)Cc3ccc(N4CCCCC4)cc3)ccc21 (centres undefined),7.9µM*,5
CNC(=O)[C@@H]1CN(C(=O)C2(c3ccc(OC)cc3)CC2)C[C@H]1CO,i,5
CSc1ccc(-c2cccc(C(=O)NCCNC(=O)c3ccccc3Cl)c2)cc1,.,5
O=C(Nc1ccc(F)cc1F)C1(CCO)CCN(c2ncccn2)C1 (centres undefined),25µM*,12
O=C(NCc1ccccc1F)c1nc2sccn2c1-c1cccnc1,.,6
Cc1cccc(Cn2c(=O)n(CCCCC(=O)NCc3ccc4c(c3)OCO4)c(=O)c3ccccc32)c1,i,2
CC1(C(=O)NCc2ccncc2)CN(Cc2ccccc2)Cc2ccc(N3CCOCC3)nc21 (centres undefined),?,16
COc1ccc(CCNC(=O)CCc2nnc(-c3cccc(OC(C)C)c3)[nH]c2=O)cc1,i,-7
Cn1ncc2c(C(=O)NCc3ccc(F)cc3)cc(C(C)(C)C)nc21,45µM*,7
Cc1nn(-c2ccccc2)c2c1C(C)N(C1CCN(C(=O)Nc3ccc(Cl)cc3)C1)C2=O (centres undefined),.,-14
SMILES,KDM5B inhibitor,IP6K1 inhibitor
O=C(c1cccnc1)N1C[C@@H]2OCC(=O)N(Cc3ccccn3)[C@@H]2C1,i,-5
COCCN(C)C(=O)c1ccc2c(c1)NC(C)(COc1ccc3[nH]ccc3c1)CO2 (centres undefined),i,-11
O=C1Nc2ccc(-c3cccc(C(F)(F)F)c3)cc2C(=O)N2CCN(C(=O)c3ccco3)C[C@@H]12,35µM*,-14
COc1ccc(OC)c(-c2nc(CN3CCCC(C(C)(C)O)C3)c(C)o2)c1 (centres undefined),20µM*,43
Nc1ccccc1CN1CCCC2(Cc3ccccc3CNC2=O)C1 (centres undefined),?,-6
O=C(Cc1ccccc1)Nc1ccc2n(c1=O)C[C@H]1C[C@@H]2CN(S(=O)(=O)c2ccc(Cl)cc2)C1,?,-1
CCn1ncc(C(=O)N[C@@H]2CN(c3ccncn3)C[C@H]2CN(C)C)c1C,i,6
COc1ccc2c(c1)CCN=C2C[C@H]1CN(C(=O)C(C)(C)C)CC[C@H]1CC(=O)O,i,4
O=C(NC1CCCC1)c1ccc2nnc(C3CCOCC3)n2c1,.,-4
Cc1ccc(OCC(=O)N2CCC3(CC2)CC(N2CCOCC2)CCO3)cc1 (centres undefined),.,12
Cc1cccc(-n2nc(-c3c(C)nc4scc(CC(=O)NC5CCCCC5)n4c3=O)cc2C)c1C,25µM*,1
CCCCOc1ccc(-c2nc(C3CC(=O)N(c4ccc(OC)cc4)C3)no2)cc1 (centres undefined),?,-2
CC(C)CCNC(=O)CSc1nc2cc([N+](=O)[O-])ccc2o1,i,.
Cc1noc2c(-c3ccncc3)cc(-c3cccs3)nc12,5.6µM*,2
COc1ccc(C(=O)Nc2ccc(-c3noc([C@@H]4CCCN4Cc4ccc(F)cc4)n3)cn2)cc1,?,3
FC(F)(F)c1cccc2c(N3CCC4(CCCN4Cc4ncc[nH]4)CC3)ccnc12,28µM*,37
O=C(Nc1ccc(Cl)cc1)N1CCN(C(=O)c2cccc(-c3ccccn3)c2)CC1,.,-15
O=C(Nc1cccc(-c2cccc(Cl)c2)c1)C1CCN(Cc2ccc(CO)o2)CC1,i,.
O=[N+]([O-])c1cccc2nc(/C=C/c3cccc(C(F)(F)F)c3)ccc12,i,.
COCCN1Cc2ccc(Nc3cccnc3)nc2C(C)(C(=O)NCc2ccncc2)C1 (centres undefined),25µM*,-3
O=C(NCc1ccnc2[nH]ccc12)c1ccc(C(F)(F)F)cc1,35µM*!,-6
COc1ccc2c(c1)CCN=C2C[C@H]1CN(C(=O)c2ccccc2)CC[C@H]1CC(=O)O,28µM*,21
FC(F)(F)c1ccccc1-c1cc(-c2cccnc2)c2cncn2c1,?,-11
c1ccc2c(CCNc3ccc(Nc4ccncc4)cc3)c[nH]c2c1,.,23
COC(=O)[C@@H]1Cc2ncn(Cc3ccc(Cl)cc3)c2CN1CCCc1ccccc1,35µM*,-16
SMILES,KDM5B inhibitor,IP6K1 inhibitor
N#Cc1cccc(CN2CCC[C@H]2c2nc(-c3ccc(OC4CCCCC4)nc3)no2)c1,i,-2
COc1ccc(F)cc1-c1ccc(CN2CCC(NC(=O)C3CCCC3)C2)cc1 (centres undefined),.,7
COc1ccccc1Nc1ncc2c(n1)CN(C(=O)c1ccccc1)CCN2,i,-10
CSc1ccc(-c2cccc(C(=O)NCCNC(=O)Nc3ccc(Cl)cc3)c2)cc1,.,18
Nc1cccc(OCC(=O)O)c1,i,.
O=C(c1ccccc1F)N1CCC(c2nn(-c3ccccn3)c(=O)[nH]2)CC1,.,17
Cc1ccccc1-c1[nH]nc2ncc(-c3ccsc3)nc12,32µM*,21
COc1ccc2[nH]c3c(c2c1)CCN(C)C31CCN(C(=O)c2cn(C)cn2)CC1,25µM*,-3
COc1cccc(CNC(=O)Cn2ccn3nc4c(c3c2=O)CCCC4)c1,25µM*,2
Cn1ncc2c(C(=O)N3CCC(C#N)CC3)cc(-c3ccc(C(F)(F)F)cc3)nc21,.,-13
CCOc1cc2c(cn1)NCCN(Cc1ccccc1O)C2,35µM*,-17
CCn1ncc(NC(=O)Cn2ncc3cc(-c4ccc(N(C)C)cc4)ccc32)n1,14µM*,10
Cc1ccc(C(=O)N2CCC3(CC2)CCN(CCc2ccccc2)c2ccccc2O3)cc1,?,7
CC(=O)N1CCc2c(c3ccccc3n2C)C1,25µM*,3
Cc1nn(-c2ccccc2)c2c1C(C)N(CC1CN(C(=O)c3ccc4c(c3)OCO4)C1)C2=O (centres undefined),.,-4
O=C(NCc1cccc(Cl)c1)c1ccc2nc(-c3ccncc3)oc2c1,.,8
CCC(O)c1cc2n(n1)CCCN(C(=O)CCc1ccsc1)C2 (centres undefined),i,-5
COCCCNC(=O)c1cn2cc(-c3cccc(OC)c3)sc2n1,.,-12
c1cn2c(NC3CCCCC3)c(-c3ccc(N4CCOCC4)cc3)nc2cn1,i,.
Cc1ccsc1C(=O)NCC1Cn2cccc2C(=O)N1CC(C)C (centres undefined),i,5

# Screens from PubChem BioAssay.
